Several values for one entry are separate records, joined by “and”; a condition that tells them apart may be missing. Equal entries are not always repeated. Hit rate of the full screen: of about 6,400 compounds, about 610 (9.5%) were called active. Cut-off read from the data, not from the text of the source: active = activity change below about -70%; inconclusive = no clear call, values can overlap the other calls; inactive = above that. The list comes from a sample in which actives are over-represented; it also holds similar structures and randomly drawn compounds.
Assay: T. gondii ME49Luc in HeLa cells, luciferase assay, 72 h, no IFN-y (AID 1259421)
Settings: active compounds read low, concentration not given here

Row | Structure (SMILES) | activity change, negative = inhibition
1 | NC(=O)c1ccc(-c2nc(-c3ccc4c(c3)OCO4)c(-c3ccccn3)[nH]2)cc1 | -37% (inactive)
2 | C[C@]12CCC3c4ccc(O)cc4CCC3C1CC[C@@H]2O (some centres not stated) | -87.4% (active)
3 | O=C(/C=C/c1ccc(CN(CCO)CCc2c[nH]c3ccccc23)cc1)NO | -83.9% (active)
4 | Nc1ccccc1NC(=O)c1ccc(CNC(=O)OCc2cccnc2)cc1 | -0.731% (inactive) and 6.65% (inactive)
5 | O=C(O)CC(O)(CC(=O)[O][Bi]1[O]C(=O)CC(O)(CC(=O)O)C(=O)[O]1)C(=O)O (configuration not stated) | 22.8% (inactive)
6 | CC(C)(C)C1CCC(CC2C(=O)C(=O)c3ccccc3C2=O)CC1 (configuration not stated) | -75.1% (active)
7 | CC(C)=CCC[C@](C)(O)[C@H]1CC[C@]2(C)[C@@H]1[C@H](O)C[C@@H]1[C@@]3(C)CC[C@H](O)C(C)(C)[C@@H]3[C@@H](O)C[C@]12C | 8.14% (inactive)
8 | NC(=O)c1[nH]cnc1O | 5.36% (inactive)
9 | O=C(/C=C/c1ccccc1)c1ccc(O)cc1O | 65.1% (inactive)
10 | CC(C)(C)CC(C)(C)c1ccc(O)c(-n2nc3ccccc3n2)c1 | 47.6% (inactive)
11 | C[C@H](Cn1cnc2c(N)ncnc21)OCP(=O)(O)O | 8.95% (inactive)
12 | CN(C)C(=O)NC1CCC(CCN2CCN(c3cccc(Cl)c3Cl)CC2)CC1 (configuration not stated) | 3.31% (inactive)
13 | NC(=O)C(c1ccccc1)(c1ccc(F)cc1)c1ccc(F)cc1 | 1.76% (inactive)
14 | CC(=O)[C@@]12O[C@](C)(c3ccccc3)O[C@@H]1CC1C3CCC4=CC(=O)CC[C@]4(C)C3CC[C@@]12C (some centres not stated) | -11.3% (inactive)
15 | CC1(C)C(=O)C=C[C@@]2(C)C1C=C[C@]1(C)C2CC[C@@]2(C)[C@H](c3ccoc3)OC(=O)[C@H]3O[C@]321 (some centres not stated) | -89.3% (active)
16 | C=CCOC(Cn1ccnc1)c1ccc(Cl)cc1Cl (configuration not stated) | 26.1% (inactive) and 17.1% (inactive)
17 | OC1(c2ccc(Cl)cc2)CCNCC1 | 13.9% (inactive)
18 | c1cc2c(cc1C1CCCCC1)c1c3n2CCNC3CCC1 (configuration not stated) | 23.6% (inactive) and 27.3% (inactive)
19 | Cc1[nH]c(/C=C2/C(=O)Nc3ccc(F)cc32)c(C)c1C(=O)NC[C@H](O)CN1CCOCC1 | -69.2% (inactive)
20 | [Cl][Ru]([Cl])([Cl])[Cl].c1ccc2[nH]ncc2c1.c1ccc2[nH]ncc2c1 | 8% (inactive)
21 | C[C@@H]1O[C@@H](OC[C@H]2OC(Oc3c(-c4ccc(OCCO)c(OCCO)c4)oc4cc(OCCO)cc(O)c4c3=O)[C@H](O)[C@@H](O)[C@@H]2O)[C@H](O)[C@H](O)[C@H]1O (some centres not stated) | 0.547% (inactive)
22 | COc1cc(OC)c2c(c1)OC(c1ccccc1)CC2=O (configuration not stated) | 34.9% (inactive)

Reference: PubChem BioAssay AID1259421 (Broad Institute, 2018)
